Measured values published in PubChem BioAssay (NCATS).
Inconclusive results are not listed. Entries that show only a call come without a potency. Values without a mark were called inactive. Calls of active or inactive are those of the source. Calls follow the shape of the dose curve; as a rule, active = well fitted activation curve with a large enough effect; inconclusive = small, poorly fitted or top-dose-only effect; inactive = flat fitted curve, though single readings scatter.

assay: Primary redox qHTS assay for identification of artifact compounds. (AID 1845223); details: Amplex Red/HRP redox cycling with DTT, fluorescence; series mostly up to 53.8 µM
Excerpt: PI: Alexander Tropsha Ph.D.
UNC Eshelman School of Pharmacy
University of North Carolina, Chapel Hill, North Carolina
Hits from high-throughput screening (HTS) of chemical libraries are often false positives due to their interference with the assay detection technology. In response to this problem, we generated the largest publicly available library of chemical liabilities and developed a free webtool to predict HTS artifacts, both of which are described herein. More specifically, we generated, curated, and integrated HTS datasets for thiol reactivity, redox activity, and luciferase (firefly and nano) activity. Using these curated datasets, we developed and validated several Quantitative Structure-Interference Relationship (QSIR) models to predict nuisance behavior. […] These models were employed for virtual profiling of the National Center for Advancing Translational Science's (NCATS) in-house library, and 256 compounds for each assay were selected for the experimental validation of nuisance behavior. The BA for these external predictions ranged from 58 to 78% for compounds within the applicability domains of the models. […] The models developed in this study, along with aggregation models previously developed by our group (SCAM Detective) were implemented in "Liability Predictor," an online tool which may be used as part of chemical library design or for triaging HTS hits. Both the models and the curated datasets are publicly available at https://liability.mml.unc.edu/.
SEQUENCE No. (e.g., 1, 2, 3, etc.); […] (e.g., Cells, Incubation, Reagent, etc.); VALUE; DESCRIPTION.
1; Reagent; 3 uL; Amplex Red and HRP mixture.
2; Compounds and control; 16 nL; Kalypsis pin tool (Wako USA) equipped with a 1536-well pin head. […]
6; Detection; Fluorescence, ViewLux microplate reader, 525 nm excitation, 598 nm emission.
NOTES (numbers refer to Sequence numbers above)
1. 3 uL of a mixture containing Amplex Red (25 uM final concentration) and horseradish peroxidase (HRP; 250 mU/mL final concentration) in assay buffer (HBSS) was dispensed into all wells of a 1536-well assay plate (solid-bottom black plate; Greiner Bio One, Monroe, NC).
2. A Wako Pin-tool (Wako Automation, Richmond, VA) was used to transfer 16 nL of compounds (consisting of 7-plates in qHTS format, final concentration range 18.3 nM to 114 uM) or control DA3003 (final concentration range 1.22 nM to 40 uM).
3. 15 min. incubation at room temperature protected from light.
4. 1 uL of DTT (prepared fresh; final concentration 250 uM) was dispensed for a final assay volume of 4 uL.
5. Plates were centrifuged (121xg, 15 seconds) and incubated for 30 minutes at room temperature protected from light.
6. Samples were read for fluorescence (Ex/Em = 525(20)/598(25) nm) on a ViewLux CCD imager (PerkinElmer). Data were normalized to DMSO (0% activity) and DA3003 (10 uM final concentration; 100% activity) and the resulting percent inhibition data were fitted to a 4-parameter Hill equation using NCATS in-house software.

| SMILES | Potency | redox activity (% of DA3003) |
| --- | --- | --- |
| C/C=C/C=C/C=C/C(=O)O[C@@H]1[C@@H](OC)C2=C(C(=O)N(C(CCC(=O)O)C(=O)O)C2)[C@@]2(C)CCCC(C)(C)[C@H]12 (stereo not given in full) | inactive | – |
| CC1(C)CC[C@]2(C(=O)O)CC[C@]3(C)C(=CCC4[C@@]5(C)C[C@@H](O)[C@H](O)[C@@](C)(CO)C5CC[C@]43C)C2C1 (stereo not given in full) | inactive | – |
| Cc1ccc([C@@H]2CC=C(C(=O)O)[C@H](c3ccc(C(C)(C)C)cc3)N2S(=O)(=O)c2ccc(C)cc2)cc1 | inactive | – |
| C=C(CCO)C(=O)OCC1OCC(OC(=O)C(=C)CCO[C@@H]2O[C@H](CO)[C@@H](O)[C@H](O)[C@H]2O)C(O)C1O (stereo not given in full) | inactive | – |
| CC(C)[C@](O)(c1ccc2cc(OC(F)F)c(OC(F)F)cc2c1)c1cn[nH]n1 | inactive | – |
| COc1cc(O)cc2c1C(=O)OC(C)C2 (stereo not given) | inactive | – |
| CC[C@H](C)[C@H](NC(=O)[C@H](Cc1ccc(O)cc1)NC(=O)[C@@H](N)C(C)C)C(=O)N[C@@H](Cc1cnc[nH]1)C(=O)N1CCC[C@H]1C(=O)N[C@@H](Cc1ccccc1)C(=O)O | – | -2.99% [at 6.41 µM] |
| CC(=O)OC12CC(C)C(OC(=O)c3ccccc3)C1/C=C(/C)C(OC(=O)c1ccccc1)CC(=O)C(C)(C)/C=C/C(C)C2=O (stereo not given) | inactive | – |
| CCOC(=O)C1=C(N)Oc2ccc(Cl)cc2C1C(C#N)C(=O)OCC (stereo not given) | inactive | – |
| O=C(Nc1ccccc1)Nc1ccc(-c2ccc(C(=O)C3CCCC3C(=O)O)cc2)cc1 (stereo not given) | inactive | – |
| CC(C)=CCc1cc(O[C@@H]2O[C@H](CO[C@@H]3OC[C@](O)(CO)[C@H]3O)[C@@H](O)[C@H](O)[C@H]2O)ccc1O | inactive | – |
| COc1cc([C@@H](O[C@@H]2O[C@H](CO)[C@@H](O)[C@H](O)[C@H]2O)[C@@H]2CO[C@H](c3ccc(O)c(OC)c3)[C@H]2CO)ccc1O | inactive | – |
| CCCC/C=C\CCCCCc1cc(=O)c2ccccc2n1C | inactive | – |
| CC(=O)c1ccc(O[C@@H]2OC[C@@H](O)[C@H](O)[C@H]2O[C@]2(CO)O[C@H](CO)[C@@H](O)[C@@H]2O)c(O)c1 | inactive | – |
| CC(C)Oc1ccc(-c2nc(-c3cccc4c3CCC4NCCC(=O)O)no2)cc1C#N (stereo not given) | inactive | – |
| C[C@]12CC[C@@H]3c4ccc(O)cc4CC[C@H]3[C@@H]1C[C@@H](O[C@@H]1O[C@H](C(=O)O)[C@@H](O)[C@H](O)[C@H]1O)[C@@H]2O | inactive | – |
| CC(O)C(O)/C=C/C=C/C(=O)O[C@@H]1C=C(C(=O)O)[C@](O)(CO)[C@@]2(C)CCCC(C)(C)[C@H]12 (stereo not given in full) | inactive | – |
| CCC(=O)OCC(=O)[C@@]1(OC(=O)CC)[C@@H](C)C[C@H]2[C@@H]3CCC4=CC(=O)C=C[C@]4(C)[C@@]3(F)[C@@H](O)C[C@@]21C | inactive | – |
| COC(=O)c1[nH]c(=O)c2ccccc2c1-c1ccc[nH]1 | inactive | – |
| C=C[C@H]1[C@H](O[C@@H]2O[C@H](CO)[C@@H](O)[C@H](OC(=O)/C=C/c3ccc(O)c(OC)c3)[C@H]2O)OC=C2C(=O)OCC[C@]21O | inactive | – |

| SMILES | Potency | redox activity (% of DA3003) |
| --- | --- | --- |
| Cc1ncc([N+](=O)[O-])n1C[C@H](O)CN1CCOCC1 | inactive | – |
| CC1(C)CC[C@]2(C(=O)O[C@@H]3O[C@H](CO)[C@@H](O)[C@H](O)[C@H]3O)CC[C@]3(C)C(=CCC4[C@@]5(C)C[C@H](O)[C@H](O[C@@H]6O[C@H](C(=O)O)[C@@H](O)[C@H](O)[C@H]6O)[C@@](C)(CO)C5CC[C@]43C)C2C1 (stereo not given in full) | – | -11.2% [at 11.5 µM] |
| COC(=O)C(CC1(O)c2ccccc2N2C(=O)C(CC(C)C)NC21)n1cnc2ccccc2c1=O (stereo not given) | inactive | – |
| CN1CCN(C2=Nc3ccccc3Nc3ccc(O)cc32)CC1 | inactive | – |
| CCCCS(=O)(=O)NC(Cc1ccc(OCCCCC2CCNCC2)cc1)C(=O)O (stereo not given) | inactive | – |
| CC(=O)OC1C(C)C2C(OC3OC(CO)C(O)C(O)C3O)OC=C(C(=O)O)C2C1OC(=O)c1ccccc1 (stereo not given) | inactive | – |
| CC(C)(O)c1ccc2c(c1)C(=O)C[C@H]1[C@](C)(C(=O)O)CCC[C@]21C | inactive | – |
| C/C=C/C=C/C(=O)OC1CC/C=C/C(O)C(O)C(CCC)OC1=O (stereo not given) | inactive | – |
| CC(=O)[C@@H]1C[C@H](C(C)(C)O[C@@H]2O[C@H](CO)[C@@H](O)[C@H](O)[C@H]2O)CC[C@@]2(CO)OC(=O)C[C@@H]12 | inactive | – |
| CC1(C)CCC[C@]2(C)C1CC=C(CO)[C@H]2CC/C(=C/CO)CO (stereo not given in full) | inactive | – |
| CC1=CC(=O)C2C(C)(C)CCC[C@]2(C)[C@H]1CC[C@H](C)CC(=O)O (stereo not given in full) | inactive | – |
| COc1cccc(Cn2ncc3c4sc(S(C)=O)cc4n(C)c3c2=O)c1 (stereo not given) | inactive | – |
| CCCSc1nc(NC2CC2c2ccc(F)c(F)c2)c2nnn(C3CC(OCCO)C(O)C3O)c2n1 (stereo not given) | inactive | – |
| CC1C2=CC(=O)OC2(O)CC2C1C(O)CC1C(C)(CO)CCCC21C (stereo not given) | inactive | – |
| C[C@H]1CC[C@@]2(OC1)O[C@H]1CC3C4CC[C@H]5C[C@@H](O[C@@H]6O[C@H](CO)[C@H](O[C@@H]7O[C@H](CO)[C@@H](O)[C@H](O[C@@H]8OC[C@@H](O)[C@H](O)[C@H]8O)[C@H]7O[C@@H]7O[C@H](CO)[C@@H](O)[C@H](O)[C@H]7O)[C@H](O)[C@H]6O)[C@H](O)C[C@]5(C)C4=CC(=O)[C@]3(C)[C@H]1[C@@H]2C (stereo not given in full) | – | 3.4% [at 11.5 µM] |
| NC(=O)c1ccc(F)c2c1C[C@@H](N(C1CCC1)C1CCC1)CO2 | inactive | – |
| COC(=O)Cn1nc(-c2cccc(OC)c2)c2ccccc21 | inactive | – |
| COc1ccc2[nH]c(S(=O)Cc3ncc(C)c(OC)c3C)nc2c1 (stereo not given) | inactive | – |
| C=C(CO)C(=O)O[C@H]1C[C@@]23O[C@@H]2CC/C(=C/[C@H]2OC(=O)C(=C)[C@H]12)CO[C@H]3O | inactive | – |
| Cn1c2ccc(NC(=O)c3ccccc3)cc2c(=O)n2nc(C(=O)O)cc12 | inactive | – |
